In PubChem BioAssay (NCATS):
Results filed as inconclusive are left out. Entries that show only a call come without a potency. Active and inactive are the calls of the source. Calls come from the whole dose curve; as a rule, active = well fitted cell-killing curve with a large enough effect; inconclusive = small, poorly fitted or top-dose-only effect, or effect the other way; inactive = no such curve, though single readings can be large or run the other way.

test: Quantitative High-Throughput drug screen in 47 multiple myeloma cell lines against the NCATS MIPE library collection: PE2_PLB cell viability assay (AID 1919869); conditions: PE2_PLB myeloma cells viability, ATP luminescence, 48 h; series mostly up to 45.8 µM; note: nearly all actives have a fitted effect of over 35% in size
Summary of the method: (§1)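 Viability after 48 h drug exposure was measured as ATP-dependent luminescence. Cells, 500 per well, sat at 37 °C under 5% CO2; DMSO wells set 100%, media-only wells 0%.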
Potency is the fitted concentration of half-maximal effect.

SMILES | Potency
COc1cc2nc(N3CCN(C(=O)C4COc5ccccc5O4)CC3)nc(N)c2cc1OC (centres undefined) | 18.7 µM (active)
NCCS(=O)(=O)O | inactive
COc1cc2c(c(OC)c1OC)-c1ccc(OC)c(=O)cc1[C@@H](NC(C)=O)CC2 | inactive
Cc1ccccc1N1C(=O)c2cc(S(N)(=O)=O)c(Cl)cc2NC1C (centres undefined) | inactive
COc1ccc2c(c1)c(CC(=O)O)c(C)n2C(=O)c1ccc(Cl)cc1 | inactive
C[C@@H]1CC(=O)NN=C1c1ccc(NN=C(C#N)C#N)cc1 | 14.8 µM (active)
CC1(C)O[C@H]2CC(=O)OC[C@]23[C@H]2CC[C@@]4(C)[C@H](c5ccoc5)OC(=O)[C@H]5O[C@]54[C@]2(C)C(=O)C[C@@H]13 | inactive
CN1CCN(C2=Nc3cc(Cl)ccc3Nc3ccccc32)CC1 | inactive
CCC1(C)CC(=O)NC1=O (centres undefined) | inactive
CN(C)CCCN1c2ccccc2CCc2ccc(Cl)cc21 | 2.64 µM (active)
CC(=O)OCC(CCn1cnc2cnc(N)nc21)COC(C)=O | inactive
CN1CCC(=C2c3ccccc3CC(=O)c3sccc32)CC1 | 11.8 µM (active)
COc1ccccc1N1CCN(CC(O)COc2cccc3ccccc23)CC1 (centres undefined) | inactive
NC(=O)OCC(COC(N)=O)c1ccccc1 | inactive
Cc1cc(C(C)(C)C)c(O)c(C)c1CC1=NCCN1 | inactive
Nc1c2c(nc3ccccc13)CCCC2 | inactive
COc1cc2nc(N3CCN(C(=O)c4ccco4)CC3)nc(N)c2cc1OC | 10.5 µM (active)

SMILES | Potency
CN1CCN(CCCN2c3ccccc3Sc3ccc(Cl)cc32)CC1 | 23.5 µM (active)
NC12CC3CC(CC(C3)C1)C2 | inactive
CC(C)NCC(O)c1ccc(O)c(O)c1 (centres undefined) | 1.48 µM (active)
O=C1N(c2ccccc2)c2ccccc2C1(Cc1ccncc1)Cc1ccncc1 | 20.9 µM (active)
CCOC(=O)c1ncn2c1CN(C)C(=O)c1cc(F)ccc1-2 | inactive
CCN1CCCC1CNC(=O)c1cc(S(=O)(=O)CC)c(N)cc1OC (centres undefined) | inactive
CN(C)C(=N)N=C(N)N | inactive
CN1C2CCC1CC(OC(=O)C(CO)c1ccccc1)C2 (centres undefined) | inactive
CN(C)CCC=C1c2ccccc2C=Cc2ccccc21 | inactive
COc1ccccc1OCCNCC(O)COc1cccc2[nH]c3ccccc3c12 (centres undefined) | inactive
CN(Cc1cnc2nc(N)nc(N)c2n1)c1ccc(C(=O)N[C@@H](CCC(=O)O)C(=O)O)cc1 | 0.187 µM (active)
NCCc1cnc[nH]1 | inactive
Cn1c(=O)c2c(ncn2C)n(C)c1=O | inactive
O=C(c1ccc(F)cc1)C1CCN(CCn2c(=O)[nH]c3ccccc3c2=O)CC1 | inactive
CN(C)CCOC(c1ccccc1)c1ccccc1 | 7.43 µM (active)
O=c1c(O)c(-c2ccc(O)c(O)c2)oc2cc(O)cc(O)c12 | 18.7 µM (active)
CCC1(c2ccccc2)C(=O)NCNC1=O | 2.96 µM (active)

test: Quantitative High-Throughput drug screen in 47 multiple myeloma cell lines against the NCATS MIPE library collection: PCM6_Riken cell viability assay (AID 1919870); conditions: CellTiter-Glo ATP, 48 h; series mostly up to 45.8 µM; note: nearly all actives have a fitted effect of over 30% in size
Summary of the method: as §1

SMILES | Potency
COc1cc2nc(N3CCN(C(=O)C4COc5ccccc5O4)CC3)nc(N)c2cc1OC (centres undefined) | 20.9 µM (active)
NCCS(=O)(=O)O | inactive
COc1cc2c(c(OC)c1OC)-c1ccc(OC)c(=O)cc1[C@@H](NC(C)=O)CC2 | inactive
Cc1ccccc1N1C(=O)c2cc(S(N)(=O)=O)c(Cl)cc2NC1C (centres undefined) | 5.9 µM (active)
C[C@@H]1CC(=O)NN=C1c1ccc(NN=C(C#N)C#N)cc1 | 18.7 µM (active)
CCC1(C)CC(=O)NC1=O (centres undefined) | inactive
CN(C)CCCN1c2ccccc2CCc2ccc(Cl)cc21 | 0.469 µM (active)
CC(=O)OCC(CCn1cnc2cnc(N)nc21)COC(C)=O | inactive
CN1CCC(=C2c3ccccc3CC(=O)c3sccc32)CC1 | 14.8 µM (active)
Cc1cc(C(C)(C)C)c(O)c(C)c1CC1=NCCN1 | inactive
Nc1c2c(nc3ccccc13)CCCC2 | inactive
COc1cc2nc(N3CCN(C(=O)c4ccco4)CC3)nc(N)c2cc1OC | 7.43 µM (active)
CN1CCN(CCCN2c3ccccc3Sc3ccc(Cl)cc32)CC1 | 8.33 µM (active)
NC12CC3CC(CC(C3)C1)C2 | 3.32 µM (active)
CC(C)NCC(O)c1ccc(O)c(O)c1 (centres undefined) | 1.18 µM (active)
CCOC(=O)c1ncn2c1CN(C)C(=O)c1cc(F)ccc1-2 | inactive
CCN1CCCC1CNC(=O)c1cc(S(=O)(=O)CC)c(N)cc1OC (centres undefined) | inactive
CN1C2CCC1CC(OC(=O)C(CO)c1ccccc1)C2 (centres undefined) | inactive
COc1ccccc1OCCNCC(O)COc1cccc2[nH]c3ccccc3c12 (centres undefined) | 16.6 µM (active)
CN(Cc1cnc2nc(N)nc(N)c2n1)c1ccc(C(=O)N[C@@H](CCC(=O)O)C(=O)O)cc1 | 0.105 µM (active)
NCCc1cnc[nH]1 | inactive
Cn1c(=O)c2c(ncn2C)n(C)c1=O | inactive
CN(C)CCOC(c1ccccc1)c1ccccc1 | 8.33 µM (active)
O=c1c(O)c(-c2ccc(O)c(O)c2)oc2cc(O)cc(O)c12 | 18.7 µM (active)
CCC1(c2ccccc2)C(=O)NCNC1=O | 3.72 µM (active)
